Data on 39 sequences can be found in paper PMC5700166.

This assay deals with T1, GST-Aq-NF-kB (Amphimedon queenslandica, UniProt A9Y5G7 2-389).
T1 sequence: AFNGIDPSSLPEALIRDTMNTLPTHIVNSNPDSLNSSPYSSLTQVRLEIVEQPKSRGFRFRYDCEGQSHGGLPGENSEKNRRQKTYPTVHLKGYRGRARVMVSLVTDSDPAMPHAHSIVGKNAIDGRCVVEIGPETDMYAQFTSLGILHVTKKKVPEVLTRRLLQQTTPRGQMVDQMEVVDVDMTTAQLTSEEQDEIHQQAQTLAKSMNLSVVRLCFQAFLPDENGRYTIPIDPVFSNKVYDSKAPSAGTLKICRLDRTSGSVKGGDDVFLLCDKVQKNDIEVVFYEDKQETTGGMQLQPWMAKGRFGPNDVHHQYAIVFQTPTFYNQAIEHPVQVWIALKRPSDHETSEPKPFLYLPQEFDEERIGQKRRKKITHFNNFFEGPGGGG
Description: protein-binding microarray (PBM); PBM: ~300 nM protein, 6 mM HEPES pH 7.8, 80 mM KCl, 0.5 mM EDTA, 0.5 mM EGTA, 6% glycerol, 35 ng/ul poly-dIdC, 1% milk, 1 h, room temperature; Ap Aiptasia and Nv Nematostella (sea anemones) / Co Capsaspora / Aq Amphimedon (sponge) / Dm Drosophila / Hu human; RHD is the Rel homology domain; high values mean tight binding. To be noted: dsDNA, one strand shown.
“CCGATTAACATCAGGGGGTATACTGATGTTAATCGGGTCTTGATTCGCTTGACGCTGCTG” came in with a binding signal of 4.14 z-score.
For “CCGATTAACATCAGGGTAAAACCTGATGTTAATCGGGTCTTGATTCGCTTGACGCTGCTG” the value was 6.02 z-score; for “CCGATTAACATCAGAAGTTTCCCTGATGTTAATCGGGTCTTGATTCGCTTGACGCTGCTG”, 6.09 z-score.
For “CCGATTAACATCAGGATCTTCCCTGATGTTAATCGGGTCTTGATTCGCTTGACGCTGCTG” the value was 5.89 z-score; for “CCGATTAACATCAGGGAGCCCCCTGATGTTAATCGGGTCTTGATTCGCTTGACGCTGCTG”, 7.55 z-score; for “CCGATTAACATCAAAGTGTCCCCTGATGTTAATCGGGTCTTGATTCGCTTGACGCTGCTG”, 4.15 z-score.
For “CCGATTAACATCACGTAAACCCCTGATGTTAATCGGGTCTTGATTCGCTTGACGCTGCTG” the value was 3.41 z-score; for “CCGATTAACATCAGAAATCCCGCTGATGTTAATCGGGTCTTGATTCGCTTGACGCTGCTG”, 3.08 z-score; for “CCGATTAACATCATCCCCGTGTCTGATGTTAATCGGGTCTTGATTCGCTTGACGCTGCTG”, 3.87 z-score.
“CCGATTAACATCAGAATAACCCCTGATGTTAATCGGGTCTTGATTCGCTTGACGCTGCTG” yielded a binding signal of 4.42 z-score.
In the case of “CCGATTAACATCAGGGGTTTCCATGATGTTAATCGGGTCTTGATTCGCTTGACGCTGCTG”, the binding signal is 5.61 z-score.
The figure for “CCGATTAACATCAGACATTCCCATGATGTTAATCGGGTCTTGATTCGCTTGACGCTGCTG” is 2.26 z-score; for “CCGATTAACATCAGGGGAAGGAATGATGTTAATCGGGTCTTGATTCGCTTGACGCTGCTG” it is 4.05 z-score.
The figure for “CCGATTAACATCACGGGTTTCCCTGATGTTAATCGGGTCTTGATTCGCTTGACGCTGCTG” is 5.5 z-score; for “CCGATTAACATCAGGGATTTCCATGATGTTAATCGGGTCTTGATTCGCTTGACGCTGCTG” it is 5.39 z-score.
The figure for “CCGATTAACATCAACCACCCCCTTGATGTTAATCGGGTCTTGATTCGCTTGACGCTGCTG” is 3.83 z-score.
As for “CCGATTAACATCACTGTTTTCCCTGATGTTAATCGGGTCTTGATTCGCTTGACGCTGCTG”, the binding signal was determined as 3.31 z-score.
“CCGATTAACATCAGGGAAACCCATGATGTTAATCGGGTCTTGATTCGCTTGACGCTGCTG” gave a binding signal of 4.85 z-score.
The sequence “CCGATTAACATCAGATATTTCCCTGATGTTAATCGGGTCTTGATTCGCTTGACGCTGCTG” showed a binding signal of 6.38 z-score.
In turn, “CCGATTAACATCAGGGCCCCCCCTGATGTTAATCGGGTCTTGATTCGCTTGACGCTGCTG” registered a binding signal of 7.6 z-score.
For “CCGATTAACATCAGGATATTCCCTGATGTTAATCGGGTCTTGATTCGCTTGACGCTGCTG” the value was 6.63 z-score; for “CCGATTAACATCAGGGATACCCCTGATGTTAATCGGGTCTTGATTCGCTTGACGCTGCTG”, 6.98 z-score.
Sequence “CCGATTAACATCAATTTTTCCCATGATGTTAATCGGGTCTTGATTCGCTTGACGCTGCTG” registered a binding signal of 3.27 z-score.
Take “CCGATTAACATCACAAAACTCCCTGATGTTAATCGGGTCTTGATTCGCTTGACGCTGCTG”: the binding signal worked out at 6.32 z-score.
For “CCGATTAACATCAAACCCCCCCGTGATGTTAATCGGGTCTTGATTCGCTTGACGCTGCTG” the value was 4.9 z-score; for “CCGATTAACATCAACGCCCCCCCTGATGTTAATCGGGTCTTGATTCGCTTGACGCTGCTG”, 4.73 z-score.
“CCGATTAACATCAGGGGGGGTACTGATGTTAATCGGGTCTTGATTCGCTTGACGCTGCTG” had a binding signal of 4.67 z-score.
Regarding “CCGATTAACATCACACCCCCCCCTGATGTTAATCGGGTCTTGATTCGCTTGACGCTGCTG”, the binding signal was found to be 4.16 z-score.
For the sequence “CCGATTAACATCAAATCACCCCCTGATGTTAATCGGGTCTTGATTCGCTTGACGCTGCTG”, the binding signal came out at 5.32 z-score.
In turn, “CCGATTAACATCAAGGATTCCCGTGATGTTAATCGGGTCTTGATTCGCTTGACGCTGCTG” registered a binding signal of 3.92 z-score.
Take “CCGATTAACATCAGGGGGACAAATGATGTTAATCGGGTCTTGATTCGCTTGACGCTGCTG”: the binding signal came out at 4.19 z-score.
The figure for “CCGATTAACATCACGTCCCCCCCTGATGTTAATCGGGTCTTGATTCGCTTGACGCTGCTG” is 4.49 z-score; for “CCGATTAACATCACCCACTTCCCTGATGTTAATCGGGTCTTGATTCGCTTGACGCTGCTG” it is 1.65 z-score.
In turn, “CCGATTAACATCACGTGTTTCCCTGATGTTAATCGGGTCTTGATTCGCTTGACGCTGCTG” showed a binding signal of 3.35 z-score.
Sequence “CCGATTAACATCACCTTGGGAAATGATGTTAATCGGGTCTTGATTCGCTTGACGCTGCTG” showed a binding signal of 1.62 z-score.
For “CCGATTAACATCAGGGGGTGTAATGATGTTAATCGGGTCTTGATTCGCTTGACGCTGCTG” the value was 3.21 z-score.
Turning to “CCGATTAACATCAGGCGATTCCCTGATGTTAATCGGGTCTTGATTCGCTTGACGCTGCTG”, the binding signal amounted to 3.88 z-score.
The figure for “CCGATTAACATCACGGGACTCCCTGATGTTAATCGGGTCTTGATTCGCTTGACGCTGCTG” is 5 z-score.
The figure for “CCGATTAACATCAGGGAAAGAAATGATGTTAATCGGGTCTTGATTCGCTTGACGCTGCTG” is 3.72 z-score.
